Where a name gives a salt, the structure may show the parent alone.

The subject of the first experiment is OCI-AML2. As to the kind of experiment: cell viability relative to vehicle control; higher = less cytotoxic. The conditions noted are these: 10 µM; SRSF2 genotype: P95H/wt. A digest of the protocol:
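CRISPR-edited mutant clones and isogenic wild-type clones from four leukaemia lines were screened against Selleck bioactive, kinase and epigenetic probe libraries, with identity-inconsistent compounds excluded. Each compound was acoustically dispensed at a single 10 µM dose into 384-well plates holding 2000 cells in 50 µL medium per well. After 48 h the supernatant was removed and CellTiter-Glo luminescence was read. Viability was expressed as percent of the on-plate vehicle control and analysed in Genedata Screener.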
In the case of `Cc1cc2c(F)c(Oc3ncnn4cc(OC[C@@H](C)O)c(C)c34)ccc2[nH]1`, the cell viability turned out to be 97.5%.

As to `CCOc1cc(N2CCC(O)CC2)ccc1Nc1ncc2c(n1)N(C)c1ccccc1C(=O)N2C`, the cell viability worked out at 58.3%.

Regarding `CCCc1nn(C)c2c(=O)[nH]c(-c3cc(S(=O)(=O)N4CCN(C)CC4)ccc3OCC)nc12` [Sildenafil citrate], the cell viability amounted to 118%.

With `CC(O)C(O)c1cnc2nc(N)[nH]c(=O)c2n1` (configuration not stated) [6-Biopterin], the cell viability came to 104%.

Regarding `COc1ccc(-c2ccc3ncc4c(c3c2)n(-c2ccc(N3CCNCC3)c(C(F)(F)F)c2)c(=O)n4C)cn1`, the cell viability is 0.11%.

Regarding `CO/N=C(\C(=O)N[C@@H]1C(=O)N2C(C(=O)O)=C(CSc3nnnn3C)CS[C@H]12)c1csc(N)n1` [Cefmenoxime hydrochloride], the cell viability was 97.2%.

For the compound `COC(=O)Nc1nc2cc(Sc3ccccc3)ccc2[nH]1` [Fenbendazole (Panacur)], the cell viability was found to be 9.8%.

Turning to `COc1cc2nccc(Oc3ccc(NC(=O)C4(C(=O)Nc5ccc(F)cc5)CC4)cc3)c2cc1OC`, the cell viability is 19.2%.

With `CCCCOc1c(C(=O)c2c(F)cc(C)cc2F)c[nH]c2nncc1-2`, the cell viability amounted to 57.1%.

Regarding `CCCCC(C)(O)C/C=C/[C@H]1[C@H](O)CC(=O)[C@@H]1CCCCCCC(=O)OC` (mixture of isomers) [Misoprostol], the cell viability turned out to be 89.2%.

Take `O=c1sn(-c2cccc3ccccc23)c(=O)n1Cc1ccccc1` [Tideglusib]: the cell viability is 54.7%.

With `O=C(COc1ccc(Cl)cc1)NC1CCC(NC(=O)COc2ccc(Cl)cc2)CC1` (stereo not drawn) [ISRIB (trans-isomer)], the cell viability is 99.2%.

Regarding `CC=C(C)C(=O)O` [Tiglic acid], the cell viability came out at 110%.

The experiment is the same for the next values; noted with them: 10 µM; SRSF2 genotype: wt/wt.
In the case of `Cc1nc(N)sc1-c1ccnc(Nc2ccc(N3CCOCC3)cc2)n1`, the cell viability was 13.7%.

As for `C=C[C@]1(C)C[C@@H](OC(=O)CSCCN(CC)CC)[C@]2(C)[C@H](C)CC[C@]3(CCC(=O)[C@H]32)[C@@H](C)[C@@H]1O` [Tiamulin], the cell viability was 79.5%.

In the case of `C[C@@H]1CC[C@@]2(OC1)O[C@H]1C[C@H]3[C@@H]4CC=C5C[C@@H](O)C[C@@H](O)[C@]5(C)[C@H]4CC[C@]3(C)[C@H]1[C@@H]2C` [Ruscogenin], the cell viability stood at 94.3%.

On to `C[C@@H]1O[C@@H](O[C@H]2[C@H](O[C@H]3CC[C@@]4(C)[C@@H](CC[C@]5(C)[C@@H]4CC=C4[C@@H]6CC(C)(C)CC[C@]6(C(=O)O)CC[C@]45C)[C@]3(C)CO)OC[C@H](O[C@@H]3O[C@H](CO)[C@@H](O)[C@H](O)[C@H]3O)[C@@H]2O)[C@H](O)[C@H](O)[C@H]1O` [Pulsatilla saponin D], for which the cell viability was 0.54%.

For `Cc1cc(C#N)cc(C)c1Oc1nc(Nc2ccc(C#N)cc2)nc(N)c1Br` [Etravirine (TMC125)], the cell viability came out at 117%.

Take `CCCNCC(O)COc1ccccc1C(=O)CCc1ccccc1` (configuration not stated) [Propafenone HCl]: the cell viability was determined as 68%.

Regarding `CN1CCN(Cc2ccc(Nc3ncc(Cl)c(Nc4ccccc4S(=O)(=O)N(C)C)n3)cc2)CC1`, the cell viability turned out to be 10.3%.

For `O=C(O)CNC(=O)c1nc(Cl)c2ccccc2c1O`, the cell viability was 89.8%.

In the case of `Cc1cc(C2CCCCC2)n(O)c(=O)c1` [Ciclopirox (Penlac)], the cell viability is 16.3%.

With `COc1ccc(CCC(=O)Nc2nc3ccc(Cl)cc3s2)cc1OC`, the cell viability stood at 87.5%.

As to `COc1ccc(/C=C/c2cc(O)cc(O[C@@H]3O[C@H](CO)[C@@H](O)[C@H](O)[C@H]3O)c2)cc1O` [Rhapontin], the cell viability amounted to 95.5%.

On to `CC(C)=CCCC(C)(OC1OC(COC2OCC(O)C(O)C2O)C(O)C(O)C1O)C1CCC2(C)C1C(O)CC1C3(C)CCC(OC4OC(CO)C(O)C(O)C4O)C(C)(C)C3CCC12C` (configuration not stated) [Gynostemma Extract], for which the cell viability came to 98%.

Regarding `CC1(C)CC[C@]2(C(=O)O)[C@H](O)C[C@]3(C)C(=CC[C@@H]4[C@@]5(C)CC[C@H](O)[C@@](C)(C=O)[C@@H]5CC[C@]43C)[C@@H]2C1` [Quillaic acid], the cell viability came out at 96.8%.

Regarding `CCN(CC)CCNC(=O)c1c(C)[nH]c(/C=C2\C(=O)Nc3ccc(F)cc32)c1C` [Sunitinib], the cell viability is 2.85%.

With `CCCCCCCCCCCCCCCC(=O)O` [Palmitic acid], the cell viability turned out to be 114%.

As for `C=CCS[S+]([O-])CC=C` (configuration not stated) [Allicin], the cell viability is 105%.

`Cc1ccccc1-c1cc(N2CCN(C)CC2)ncc1N(C)C(=O)C(C)(C)c1cc(C(F)(F)F)cc(C(F)(F)F)c1` [Netupitant]: the cell viability amounted to 75.3%.

As to `CCCCCCCCCCCCCCCCOc1nc2ccc(C)cc2c(=O)o1` [Cetilistat], the cell viability was 108%.

For the compound `C[C@H](CCC(=O)O)[C@H]1CC[C@H]2[C@@H]3[C@H](O)C[C@@H]4C[C@H](O)CC[C@]4(C)[C@H]3C[C@H](O)[C@]12C` [Cholic acid], the cell viability was determined as 98.9%.
